Among the data in PubChem BioAssay are z-score and composite z-score values, retold here.

Activity calls are given as the source filed them.

The nature of test [1]: compound effects on differentiated 3T3-L1 adipocyte viability – cell-based, 3T3-L1 adipocytes, calcein-AM fluorescence, 48 h, basal, profiling panel (AID 1163). The following applies: 3T3-L1 adipocytes viability, higher = more signal.
Test [2] can be described thus: compound effects on hepatocellular carcinoma cell viability – HepG2, calcein-AM fluorescence, 48 h, basal, profiling panel (AID 1164). The conditions noted are these: higher = more signal.
Test [3] is described as follows: compound effects on multiple myeloma cell viability – MM1S, calcein-AM fluorescence, 48 h, basal, profiling panel (AID 1165).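 Note: viability of MM1S multiple myeloma cells under basal unstimulated conditions.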 The following applies: higher = more signal.
The nature of test [4]: calcein-AM signal in unstimulated myeloma cells – cell-based, calcein-AM fluorescence, 48 h, PK04 Diversity Set, profiling panel (AID 1166).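 Note: cells grown under basal conditions without added stimulus.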 The conditions noted are these: RPMI8226 myeloma viability, higher = more signal.
A short description of test [5]: JC-1 mitochondrial signal, unstimulated HepG2 cells – cell-based, JC-1 fluorescence, 24 h, 100 nL compound, profiling panel (AID 1167). The following applies: HepG2 mitochondrial potential, higher = more signal.
Test [6] is described as follows: JC-1 mitochondrial signal, unstimulated adipocytes – cell-based, JC-1 fluorescence, 3T3-L1 adipocytes, 24 h, 100 nL compound, profiling panel (AID 1168). The conditions noted are these: JC-1 mitochondrial fluorescence, higher = more signal, called active from +8 up or from −8 down.
Test [7] can be described thus: JC-1 mitochondrial signal, unstimulated myeloma cells – cell-based, JC-1 fluorescence, RPMI8226, 24 h, 100 nL compound, profiling panel (AID 1169). The following applies: JC-1 mitochondrial potential fluorescence, higher = more signal.
A short description of test [8]: JC-1 mitochondrial signal, unstimulated MM1S myeloma – cell-based, JC-1 fluorescence, 24 h, 100 nL compound, profiling panel (AID 1170). The following applies: MM1S mitochondrial potential, higher = more signal.
Test [9] in a line: resazurin metabolic signal in A549 cells – cell-based, resazurin fluorescence, 24 h, PK04 Diversity Set, profiling panel (AID 1171). The conditions noted are these: A549 viability, higher = more signal, called active from +8 up or from −8 down. (In general: Resazurin is reduced to fluorescent resorufin, in cell work by metabolically active cells.)
Test [10] is described as follows: resazurin metabolic signal in HepG2 cells – cell-based, resazurin fluorescence, 24 h, PK04 Diversity Set, profiling panel (AID 1172). The conditions noted are these: HepG2 viability, higher = more signal.
Test [11] can be described thus: budding yeast growth changes without added modifier – OD600, strain BY4716, 24 h, basal condition, primary screen (AID 1173). The following applies: S. cerevisiae BY4716 growth, OD600, 24 h; higher = more signal, called active from +8 up or from −8 down.
Test [12] is described as follows: viability profiling in MM1S myeloma cells – cell-based, resazurin fluorescence, basal, 24 h, PK04 Diversity Set, profiling panel (AID 1174). The following applies: higher = more signal, called active from +8 up or from −8 down.
Test [13] has as its target Dihydroorotate dehydrogenase (quinone), mitochondrial (Plasmodium falciparum (isolate 3D7)) (UniProt Q08210). Briefly: inhibition of P. falciparum DHODH – biochemical, C-terminal His tag, absorbance 600 nm, primary screen (AID 1175).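 Note: recombinant parasite enzyme with a five histidine tag at its C terminus.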 The conditions noted are these: PfDHODH enzyme, DCIP absorbance 600 nm; higher = more signal, called active from +8 up or from −8 down.
The nature of test [14]: growth modulation of vineyard yeast isolate – strain RM11-1a, OD600, basal, 24 h, primary screen (AID 1177).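 Note: cultures grown under basal conditions with no added stressor.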 The following applies: S. cerevisiae RM11-1a growth, OD600, 24 h; higher = more signal, called active from +8 up or from −8 down.
Test [15] in a line: growth of efflux-deficient E. coli DRC39 – strain DRC39, OD650, 24 h, E. coli filamentation inducers, primary screen (AID 1178).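 Note: growth measured as culture turbidity by optical density at 650 nm.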 The following applies: E. coli DRC39 acrAB, higher = more signal, called active from +8 up or from −8 down.
Test [16] can be described thus: growth of efflux-deficient E. coli DRC39 – strain DRC39, OD650, 48 h, E. coli filamentation inducers, primary screen (AID 1179).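 Note: screen aims at cell division blockers that make cells filament.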 The conditions noted are these: E. coli DRC39 delta-acrAB growth, higher = more signal, called active from +8 up or from −8 down.
The nature of test [17]: viability profiling in RPMI8226 myeloma cells – cell-based, resazurin fluorescence, basal, 24 h, PK04 Diversity Set, profiling panel (AID 1180).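 Note: RPMI8826 multiple myeloma cell line at 5000 cells per well.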 The conditions noted are these: higher = more signal.
In test [18] the target is E3 ubiquitin-protein ligase XIAP (Homo sapiens) (UniProt P98170). Nature of the test: small molecules binding XIAP protein – biophysical, small-molecule microarray, fluorescence 635 nm, primary screen (AID 1181).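 Note: score merges 667 nm emission and signal to noise over triplicate slides.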 The following applies: higher = more signal.
Chain of E3 ubiquitin-protein ligase XIAP (Homo sapiens) (P98170 whole entry, looked up, the tested form may be a part): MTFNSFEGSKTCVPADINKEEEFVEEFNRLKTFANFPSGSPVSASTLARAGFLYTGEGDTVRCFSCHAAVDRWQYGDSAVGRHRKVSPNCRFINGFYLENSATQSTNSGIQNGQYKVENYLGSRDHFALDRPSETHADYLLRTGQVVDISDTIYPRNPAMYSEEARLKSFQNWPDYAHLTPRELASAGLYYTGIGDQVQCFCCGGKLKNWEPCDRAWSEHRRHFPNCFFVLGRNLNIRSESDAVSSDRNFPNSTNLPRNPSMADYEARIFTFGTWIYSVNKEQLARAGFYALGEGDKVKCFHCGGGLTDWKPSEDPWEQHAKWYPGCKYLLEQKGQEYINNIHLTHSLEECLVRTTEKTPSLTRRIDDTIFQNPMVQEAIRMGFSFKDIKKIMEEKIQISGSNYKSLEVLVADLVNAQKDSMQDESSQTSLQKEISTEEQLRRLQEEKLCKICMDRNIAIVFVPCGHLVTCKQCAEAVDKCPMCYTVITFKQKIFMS
The test system of test [19] is XIP peptide (Xip251-270) binding. Briefly: XIP fragment 251-270 binding compounds – biochemical, small-molecule microarray, fluorescence 635/667 nm, 0.1 µg/mL protein, primary screen (AID 1182). The conditions noted are these: fluorescent protein binding, 635 nm, higher = more signal, called active from +8 up or from −8 down.
Another test deals with XIP peptide (Xip251-270). Nature of the test: compounds binding XIP fragment 251-270 – biochemical, small-molecule microarray, fluorescence 635/667 nm, 0.5 µg/mL protein, primary screen (AID 1183). The conditions noted are these: fluorescence 635 nm, higher = more signal.

Chain of Dihydroorotate dehydrogenase (quinone), mitochondrial (Plasmodium falciparum (isolate 3D7)) (Q08210 whole entry, looked up): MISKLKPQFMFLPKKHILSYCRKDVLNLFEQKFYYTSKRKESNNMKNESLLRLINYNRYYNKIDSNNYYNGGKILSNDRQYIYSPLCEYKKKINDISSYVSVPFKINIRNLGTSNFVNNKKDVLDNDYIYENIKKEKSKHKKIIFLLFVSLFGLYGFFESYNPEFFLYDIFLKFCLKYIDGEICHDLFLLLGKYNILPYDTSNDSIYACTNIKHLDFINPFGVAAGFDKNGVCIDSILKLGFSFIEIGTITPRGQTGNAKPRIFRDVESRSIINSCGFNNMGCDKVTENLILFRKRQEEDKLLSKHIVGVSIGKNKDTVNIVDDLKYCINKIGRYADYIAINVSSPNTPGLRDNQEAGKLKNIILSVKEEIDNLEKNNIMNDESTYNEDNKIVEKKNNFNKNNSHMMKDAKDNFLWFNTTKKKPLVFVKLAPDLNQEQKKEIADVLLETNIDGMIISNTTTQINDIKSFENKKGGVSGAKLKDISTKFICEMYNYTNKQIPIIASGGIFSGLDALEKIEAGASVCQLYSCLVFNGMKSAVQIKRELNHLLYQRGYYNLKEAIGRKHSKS

For `CC(C)C(=C=CC[C@@H](O)c1ccc(CO)o1)CCO`, the z-score in [1] was -0.266; in test [2], 0.719; in test [3] it was 0.288; in test [4], 0.889; in test [5], 0.919; in test [6] it was 0.556 (inactive). The z-score in test [7] is 0.304; in test [8], 0.501; in [9], 1.37 (inactive); in test [10], 1.32; in [11], -1.13 (inactive); in test [12], 1.07 (inactive). In addition, the z-score was -0.332 (inactive) in test [14], 2.09 (inactive) in [15], 1.39 (inactive) in test [16] and 1.18 in test [17]. The composite z-score was -0.669 (inactive) in test [13], -0.0036 in test [18], 0.676 (inactive) in test [19] and -0.514 with XIP peptide (Xip251-270).
In the case of `COCCCNC(=O)[C@@]1(Cc2ccccc2CN=[N+]=[N-])COC(c2ccc(OCCCO)cc2)=N1`, the z-score in test [1] was 1.08; in test [2] it was 0.501; in [3], -2.46; in test [4] it was -0.77; in [5] it was 0.287; in [6], 1.33 (inactive). Moreover, the z-score in test [7] was -0.724; in test [8], -0.376; in [9], 0.616 (inactive); in [10], 1.8; in [11], -1.66 (inactive); in [12] it was 0.0645 (inactive). Further, the z-score in [14] is 0.493 (inactive); in test [15], 2 (inactive); in [16], 1.61 (inactive); in test [17] it was 0.693. The composite z-score in [13] is -0.49 (inactive); in test [18] it was -0.0525; in test [19] it was 1.94 (inactive); in the test on XIP peptide (Xip251-270), 0.866.
On to `COCCOC(=O)N1C(=O)[C@@]2(c3ccccc31)[C@H](C(=O)Nc1nc3ccccc3s1)[C@H]1C(=O)O[C@H](c3ccccc3)[C@H](c3ccccc3)N1[C@@H]2c1ccc(O)cc1`, for which the z-score in test [1] is 0.471; in [2], -1.49; in test [3] it was -3.26; in test [4], -3.76; in test [5], -3.44; in [6] it was 1.01 (inactive). Also, the z-score is -1.05 in test [7]; -1.87 in [8]; 0.35 (inactive) in test [9]; 0.148 in test [10]; 2.4 (inactive) in test [11]; -1.22 (inactive) in test [12]. Also, the z-score was 4.4 (inactive) in test [14], 1.23 (inactive) in test [15], 1.84 (inactive) in test [16] and -0.898 in [17]. Besides, the composite z-score is -2.63 (inactive) in [13], -0.0025 in test [18], 1.03 (inactive) in test [19] and 0.748 in the test with XIP peptide (Xip251-270).
Turning to `C=CCOC(=O)[C@H]1[C@@H]2C(=O)O[C@@H](c3ccccc3)[C@@H](c3ccccc3)N2[C@@H](c2ccc(OCCOC(=O)[C@H]3C[C@H]4C(=O)N5CCC[C@H]5C(=O)N4[C@H]3c3cccc(OCCO)c3)cc2)[C@]12C(=O)Nc1ccccc12`, the z-score in test [1] is 1.19; in test [2], -0.588; in test [3] it was -1.73; in test [4], 0.791; in test [5] it was -0.558; in test [6], 0.569 (inactive). Moreover, the z-score is -0.585 in test [7]; -0.673 in test [8]; 0.601 (inactive) in [9]; 0.0928 in test [10]; 0.22 (inactive) in test [11]; 1.26 (inactive) in test [12]. Moreover, the z-score in test [14] was 1.16 (inactive); in test [15] it was 0.971 (inactive); in [16] it was 0.184 (inactive); in test [17], 1.37. The composite z-score in test [13] is 0.493 (inactive); in test [18], 0.298; in test [19], 1.33 (inactive); in the test with XIP peptide (Xip251-270), 0.809.
`Cc1ccc(S[C@]2(C(=O)NCC(C)C)CC(=O)N(C(C)C)[C@@H]2c2ccc(CO)cc2)cc1`: the z-score was 2.25 in test [1]; -1.49 in [2]; 0.623 in test [3]; -0.954 in [4]; 0.34 in test [5]; -0.446 (inactive) in [6]. For the same molecule, the z-score in [7] is 0.134; in test [8], 0.381; in [9], 0.443 (inactive); in [10], -0.784; in test [11], 0.225 (inactive); in test [12], 1.13 (inactive). The z-score is -1.24 (inactive) in test [14], 1.49 (inactive) in [15], 0.719 (inactive) in [16] and 0.687 in [17]. Besides, the composite z-score was -0.052 (inactive) in test [13], -0.0481 in [18], -0.467 (inactive) in test [19] and -0.284 in the test on XIP peptide (Xip251-270).
With `CCCCC(=C=CC[C@H](O)c1cccc(OCCO)c1)CCO`, the z-score in test [1] was 1.07; in [2], -0.693; in [3], -1; in test [4] it was -0.257; in [5], 0.733; in test [6], 0.439 (inactive). The z-score in test [7] was 0.12; in test [8], -0.0531; in test [9], 1.7 (inactive); in test [10] it was 0.529; in test [11] it was -1.41 (inactive); in [12], 1.31 (inactive). The z-score in test [14] was -0.114 (inactive); in [15] it was 1.3 (inactive); in [16] it was 0.749 (inactive); in test [17] it was 0.837. Moreover, the composite z-score in [13] is -0.802 (inactive); in [18], 0.0458; in test [19], 0.511 (inactive); with XIP peptide (Xip251-270), -0.97.
With `CC(C)C[C@@H]1NC(=O)[C@@]23C(=O)N[C@@H](Cc4ccccc4)C2[C@H](C)[C@@]2(C)O[C@H]2C3/C=C/C/C=C\CNC(=O)[C@H](Cc2ccccc2)NC1=O` (stereo not given in full), the z-score in test [1] was 1.14; in test [2] it was 0.331; in [3] it was 0.0263; in [4], -0.928; in test [5], 1.42; in test [6], 0.868 (inactive). For the same molecule, the z-score in test [7] was -0.0886; in test [8], 0.851; in test [9], 0.703 (inactive); in test [10], 0.182; in test [11], -2.28 (inactive); in test [12], -0.295 (inactive). The z-score in [14] was -0.748 (inactive); in [15], 2.7 (inactive); in test [16] it was 1.22 (inactive); in [17] it was 0.468. Besides, the composite z-score is 0.113 (inactive) in [13], 0.52 in test [18], 0.0183 (inactive) in [19] and 0.789 in the test with XIP peptide (Xip251-270).
Take `CO[C@H]1O[C@H](CO)[C@@H](OC(=O)Nc2ccccc2)[C@H](OC(=O)Nc2ccccc2-c2ccccc2)[C@@H]1OC(=O)Nc1ccccc1-c1ccccc1`: the z-score is 0.195 in [1]; -1.35 in test [2]; -1.09 in test [3]; -1.33 in test [4]; -0.629 in test [5]; 2.01 (inactive) in [6]. In addition, the z-score is -0.947 in [7]; 0.15 in test [8]; -2.22 (inactive) in [9]; -0.342 in test [10]; -0.954 (inactive) in [11]; -1.15 (inactive) in [12]. Besides, the z-score in [14] is 2.16 (inactive); in [15] it was -0.233 (inactive); in [16], -0.3 (inactive); in test [17] it was -0.447. For the same molecule, the composite z-score in [13] was -1.33 (inactive); in test [18], -0.0988; in [19], 1.7 (inactive); in the test on XIP peptide (Xip251-270), 0.868.
